# About 7,900 targets were measured; listed, in parts, are those with a hit and a random draw of the rest. About 0.6% of all pairs of compound and target were hits. Unmarked numbers belong to inactive results.
# Tests used:
# Test in all cases: log2 fold change, soluble protein after heating vs DMSO (PISA); higher = thermal stabilisation; K562 cells, 10 uM, 30 min; active = over 0.2 and 3.5 SD of the protein, either way, in both replicates (recomputed)
# [1] = compound: CC(=O)c1cnc2ccc(-c3cc(Cl)c(O)c(Cl)c3)nc2c1N[C@H]1CC[C@H](CN(C)C)CC1
# In short: (§1)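 K562 cells at 2×10^6 cells/mL were exposed to 10 μM compound for 30 min, then aliquots were heated for 3 min across 48°C-58°C, pooled, and extracted in PBS containing 0.5% NP-40 at 4°C. The supernatant after 21,000xg for 90 min was taken as soluble protein and measured by TMTpro 16plex LC-MS/MS with channel sums equalised. Thermal stability is reported relative to control samples, with values from duplicates. Fold changes are given on a log2 scale.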
# [2] = compound: CC(C)(C)Cn1c(N)nc2ccc(-c3[nH]c(C(C)(C)C)nc3-c3ccc(F)cc3)nc21 [ralimetinib]
# In short: as §1
# [3] = compound: CC(C)(O)CC(=O)NCCn1ccc2ncnc(Nc3ccc(Oc4cccc(C(F)(F)F)c4)c(Cl)c3)c21
# In short: as §1
# [4] = compound: CC(C)C[C@@H](C=O)NC(=O)[C@H](CC(C)C)NC(=O)[C@H](CC(C)C)NC(=O)OCc1ccccc1
# In short: as §1
# [5] = compound: CC1=C(C(CC(=O)N1)C2=CC=C(C=C2)C(F)(F)F)C(=O)NC3=C(C=C4C(=C3)C=NN4)F
# In short: as §1
# [6] = compound: CC1=C(C2=C(C=C1)C(=O)C3=CC=CC=C3N2CCCN)C
# In short: as §1
# [7] = compound: CC1=C(C=C(C=C1)NC(=O)C2=CC(=CC=C2)C(C)(C)C#N)NC3=CC4=C(C=C3)N=CN(C4=O)C
# In short: as §1
# [8] = compound: CC1=C(C=C(C=C1)NC(=O)C2=CC(=CC=C2)N(C)C)NC(=O)C3=CC=C(C=C3)O
# In short: as §1
# [9] = compound: CC1=CC=C(C=C1)SC2=C3C=C(SC3=CN=C2)C(=O)N
# In short: as §1
# [10] = compound: CCCCN(Cc1ccc(C(=O)NO)cc1)C(=O)Nc1ccccc1 [Nexturastat A]
# In short: as §1
# [11] = compound: CCCS(=O)(=O)Nc1ccc(F)c(C(=O)c2c[nH]c3ncc(Cl)cc23)c1F
# In short: as §1
# [12] = compound: CCCc1cc(C)[nH]c(=O)c1CNC(=O)c1cc(-c2ccnc(N3CCN(C)CC3)c2)cc2c1cnn2C(C)C
# In short: as §1
# [13] = compound: C=CC(=O)N1CCC[C@@H](n2nc(-c3ccc(Oc4ccccc4)cc3)c3c(N)ncnc32)C1 [ibrutinib]
# In short: as §1
# [14] = compound: CCN(CCCOc1ccc2c(Nc3cc(CC(=O)Nc4cccc(F)c4)[nH]n3)ncnc2c1)CCOP(=O)(O)O [barasertib]
# In short: as §1
# [15] = compound: CC(C)C1=C2N=C(C=C(N2N=C1)NCC3=CC=CC=C3)NCCCCCCN
# In short: as §1
# [16] = compound: CCN(CC)Cc1ccc2cc(COC(=O)Nc3ccc(C(=O)NO)cc3)ccc2c1 [givinostat]
# In short: as §1
# [17] = compound: C1COCCN1CCN2C3=CC=CC=C3N=C2NC(=O)C4=CC(=CC=C4)[N+](=O)[O-] [IRAK-1-4 Inhibitor I]
# In short: as §1
# [18] = compound: CC(C)N(C[C@H]1O[C@@H](n2cnc3c(N)ncnc32)[C@H](O)[C@@H]1O)[C@H]1C[C@@H](CCc2nc3cc(C(C)(C)C)ccc3[nH]2)C1 [pinometostat]
# In short: as §1
# [19] = compound: CC1=NC(=CC=C1)C2=C(N=C(N2)C(C)(C)C)C3=CC4=NC=CN=C4C=C3
# In short: as §1
# [20] = compound: CCCS(=O)(=O)Nc1ccc(F)c(C(=O)c2c[nH]c3ncc(-c4ccc(Cl)cc4)cc23)c1F [vemurafenib]
# In short: as §1
# Sequence of UniProt Q9UBY8 (Q9UBY8 whole entry, looked up): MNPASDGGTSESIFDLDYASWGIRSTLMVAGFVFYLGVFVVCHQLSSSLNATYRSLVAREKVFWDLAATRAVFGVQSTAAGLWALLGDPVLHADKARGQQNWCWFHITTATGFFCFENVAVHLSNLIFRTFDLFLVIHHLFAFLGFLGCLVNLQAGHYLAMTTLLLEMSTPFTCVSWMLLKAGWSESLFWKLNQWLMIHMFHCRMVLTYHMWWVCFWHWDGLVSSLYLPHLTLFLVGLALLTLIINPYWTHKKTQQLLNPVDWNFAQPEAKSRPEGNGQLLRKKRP
# Sequence of UniProt P34810 (P34810 whole entry, looked up): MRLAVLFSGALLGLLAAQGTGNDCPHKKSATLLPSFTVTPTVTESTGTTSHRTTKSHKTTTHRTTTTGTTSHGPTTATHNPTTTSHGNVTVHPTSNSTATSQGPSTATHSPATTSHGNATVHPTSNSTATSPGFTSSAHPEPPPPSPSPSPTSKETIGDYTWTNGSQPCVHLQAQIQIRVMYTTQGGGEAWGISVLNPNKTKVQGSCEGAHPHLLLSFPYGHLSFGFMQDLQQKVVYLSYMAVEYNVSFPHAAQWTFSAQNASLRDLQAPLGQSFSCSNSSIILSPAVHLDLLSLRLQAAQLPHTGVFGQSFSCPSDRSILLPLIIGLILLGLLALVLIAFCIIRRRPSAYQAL
# Sequence of UniProt Q96F85 (Q96F85 whole entry, looked up): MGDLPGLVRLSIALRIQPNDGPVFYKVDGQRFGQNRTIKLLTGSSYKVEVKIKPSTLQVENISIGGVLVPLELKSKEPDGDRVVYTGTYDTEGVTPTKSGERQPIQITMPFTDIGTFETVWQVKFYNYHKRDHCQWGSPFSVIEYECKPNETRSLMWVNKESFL
# Sequence of UniProt O60583 (O60583 whole entry, looked up): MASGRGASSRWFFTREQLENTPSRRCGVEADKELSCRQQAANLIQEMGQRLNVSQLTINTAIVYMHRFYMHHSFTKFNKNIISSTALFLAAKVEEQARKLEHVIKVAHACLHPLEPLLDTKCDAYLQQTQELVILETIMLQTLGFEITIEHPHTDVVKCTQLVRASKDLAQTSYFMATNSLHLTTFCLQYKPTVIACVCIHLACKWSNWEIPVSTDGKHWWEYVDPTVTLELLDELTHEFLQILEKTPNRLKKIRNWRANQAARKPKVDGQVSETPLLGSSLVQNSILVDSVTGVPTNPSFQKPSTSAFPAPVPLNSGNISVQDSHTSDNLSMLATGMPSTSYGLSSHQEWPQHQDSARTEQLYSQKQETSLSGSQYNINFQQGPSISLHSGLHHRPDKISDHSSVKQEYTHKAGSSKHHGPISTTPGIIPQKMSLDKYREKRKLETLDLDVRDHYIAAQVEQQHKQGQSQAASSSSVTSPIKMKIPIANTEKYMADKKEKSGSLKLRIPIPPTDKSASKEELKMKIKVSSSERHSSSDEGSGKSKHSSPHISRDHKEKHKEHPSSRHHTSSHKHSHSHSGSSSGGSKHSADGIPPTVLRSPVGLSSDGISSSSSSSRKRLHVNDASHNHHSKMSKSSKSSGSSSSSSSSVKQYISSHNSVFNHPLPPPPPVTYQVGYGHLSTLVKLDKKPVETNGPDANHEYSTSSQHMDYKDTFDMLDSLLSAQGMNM
# Sequence of UniProt P51795 (P51795 whole entry, looked up): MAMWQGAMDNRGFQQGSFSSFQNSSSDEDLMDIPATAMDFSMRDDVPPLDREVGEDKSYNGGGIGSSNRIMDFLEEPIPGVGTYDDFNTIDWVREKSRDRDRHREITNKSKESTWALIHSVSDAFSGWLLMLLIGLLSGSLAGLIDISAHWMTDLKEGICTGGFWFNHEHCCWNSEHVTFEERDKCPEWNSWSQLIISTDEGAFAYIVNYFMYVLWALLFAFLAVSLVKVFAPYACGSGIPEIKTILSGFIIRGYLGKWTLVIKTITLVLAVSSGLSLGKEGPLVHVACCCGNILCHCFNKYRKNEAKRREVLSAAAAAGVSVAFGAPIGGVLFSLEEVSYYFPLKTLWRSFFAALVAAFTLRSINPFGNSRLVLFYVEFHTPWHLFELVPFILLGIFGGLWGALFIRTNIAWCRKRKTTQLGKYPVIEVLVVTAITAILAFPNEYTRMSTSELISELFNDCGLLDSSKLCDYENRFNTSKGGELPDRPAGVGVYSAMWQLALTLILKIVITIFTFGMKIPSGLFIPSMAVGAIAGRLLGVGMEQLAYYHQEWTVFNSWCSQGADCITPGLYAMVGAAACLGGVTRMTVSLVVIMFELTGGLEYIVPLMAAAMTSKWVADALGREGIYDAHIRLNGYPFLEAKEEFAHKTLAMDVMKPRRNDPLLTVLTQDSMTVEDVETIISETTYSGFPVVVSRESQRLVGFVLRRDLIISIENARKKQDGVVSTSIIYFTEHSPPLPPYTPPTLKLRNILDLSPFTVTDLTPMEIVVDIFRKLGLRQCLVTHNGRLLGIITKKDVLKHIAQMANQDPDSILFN
# Sequence of UniProt Q14194 (Q14194 whole entry, looked up): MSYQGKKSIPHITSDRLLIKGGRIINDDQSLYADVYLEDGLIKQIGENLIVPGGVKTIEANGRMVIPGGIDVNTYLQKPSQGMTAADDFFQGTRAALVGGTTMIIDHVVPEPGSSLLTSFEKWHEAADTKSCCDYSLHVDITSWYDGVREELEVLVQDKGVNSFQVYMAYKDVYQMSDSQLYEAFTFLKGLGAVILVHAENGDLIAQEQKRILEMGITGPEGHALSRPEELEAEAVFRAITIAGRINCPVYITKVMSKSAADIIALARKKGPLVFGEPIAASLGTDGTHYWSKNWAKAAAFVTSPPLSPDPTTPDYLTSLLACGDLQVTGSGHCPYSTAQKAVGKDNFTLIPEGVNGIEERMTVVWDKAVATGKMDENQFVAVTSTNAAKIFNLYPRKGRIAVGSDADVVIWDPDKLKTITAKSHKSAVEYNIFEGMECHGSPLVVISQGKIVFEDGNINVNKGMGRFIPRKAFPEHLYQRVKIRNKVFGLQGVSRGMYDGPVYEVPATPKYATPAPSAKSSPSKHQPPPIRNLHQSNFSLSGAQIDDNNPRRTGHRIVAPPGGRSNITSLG
# Sequence of UniProt Q9HCH3 (Q9HCH3 whole entry, looked up): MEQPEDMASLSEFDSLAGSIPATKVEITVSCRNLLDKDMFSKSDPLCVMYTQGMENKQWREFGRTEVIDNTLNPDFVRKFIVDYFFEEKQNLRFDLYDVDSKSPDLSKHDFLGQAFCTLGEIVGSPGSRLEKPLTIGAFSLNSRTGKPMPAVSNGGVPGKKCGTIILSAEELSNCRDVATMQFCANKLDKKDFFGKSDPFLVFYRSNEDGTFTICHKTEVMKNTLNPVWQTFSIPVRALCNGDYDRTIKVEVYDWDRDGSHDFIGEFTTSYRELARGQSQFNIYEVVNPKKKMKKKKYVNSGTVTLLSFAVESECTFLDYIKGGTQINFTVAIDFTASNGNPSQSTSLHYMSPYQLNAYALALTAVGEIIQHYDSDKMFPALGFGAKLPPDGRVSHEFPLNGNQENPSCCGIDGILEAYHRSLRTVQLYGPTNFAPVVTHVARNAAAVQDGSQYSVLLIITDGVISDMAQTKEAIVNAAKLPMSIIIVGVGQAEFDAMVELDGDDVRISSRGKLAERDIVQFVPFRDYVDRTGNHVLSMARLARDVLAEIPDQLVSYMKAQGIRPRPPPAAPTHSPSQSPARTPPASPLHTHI
# Sequence of UniProt P48729 (P48729 whole entry, looked up): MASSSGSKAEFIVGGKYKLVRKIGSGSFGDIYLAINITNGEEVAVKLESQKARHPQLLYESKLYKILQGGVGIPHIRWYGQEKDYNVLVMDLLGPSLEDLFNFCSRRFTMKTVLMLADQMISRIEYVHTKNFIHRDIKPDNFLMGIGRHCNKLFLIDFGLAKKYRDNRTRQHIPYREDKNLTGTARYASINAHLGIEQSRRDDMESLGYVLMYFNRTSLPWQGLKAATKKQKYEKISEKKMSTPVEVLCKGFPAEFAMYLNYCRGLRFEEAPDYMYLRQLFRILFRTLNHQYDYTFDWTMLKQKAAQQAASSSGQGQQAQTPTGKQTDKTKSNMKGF
# Sequence of UniProt Q9BWU1 (Q9BWU1 whole entry, looked up): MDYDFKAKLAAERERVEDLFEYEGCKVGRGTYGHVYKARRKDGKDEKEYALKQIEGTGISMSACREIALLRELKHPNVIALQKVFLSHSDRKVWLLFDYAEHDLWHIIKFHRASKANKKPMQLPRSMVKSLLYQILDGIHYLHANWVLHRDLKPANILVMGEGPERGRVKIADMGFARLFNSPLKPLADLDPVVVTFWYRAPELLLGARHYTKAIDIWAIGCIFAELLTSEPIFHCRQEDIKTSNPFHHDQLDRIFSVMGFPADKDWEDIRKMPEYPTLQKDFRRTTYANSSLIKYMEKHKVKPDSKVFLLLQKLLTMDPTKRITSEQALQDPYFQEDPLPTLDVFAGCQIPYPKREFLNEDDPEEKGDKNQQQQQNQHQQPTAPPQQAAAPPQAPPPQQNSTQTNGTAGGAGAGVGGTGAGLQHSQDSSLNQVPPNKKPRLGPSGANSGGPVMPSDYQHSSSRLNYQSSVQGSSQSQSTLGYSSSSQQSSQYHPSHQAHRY
# Sequence of UniProt Q9UIB8 (Q9UIB8 whole entry, looked up): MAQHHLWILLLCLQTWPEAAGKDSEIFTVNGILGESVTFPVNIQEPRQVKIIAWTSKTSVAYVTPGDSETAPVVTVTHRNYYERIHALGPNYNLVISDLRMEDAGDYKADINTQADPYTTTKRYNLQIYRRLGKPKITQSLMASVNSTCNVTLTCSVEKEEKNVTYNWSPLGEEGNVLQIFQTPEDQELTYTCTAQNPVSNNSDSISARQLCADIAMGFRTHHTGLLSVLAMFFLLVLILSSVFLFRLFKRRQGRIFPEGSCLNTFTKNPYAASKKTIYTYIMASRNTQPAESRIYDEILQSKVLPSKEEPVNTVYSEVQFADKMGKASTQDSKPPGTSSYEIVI
target,measurement,setting,value
CCNT2 (UniProt O60583),log2 fold change,[1],-0.797 (active)
same,log2 fold change,[2],0.191
same,log2 fold change,[3],0.059
same,log2 fold change,[4],0.116
same,log2 fold change,[5],0.011
same,log2 fold change,[6],-0.062
same,log2 fold change,[7],0.092
same,log2 fold change,[8],0.042
same,log2 fold change,[9],-0.057
same,log2 fold change,[10],0.348
same,log2 fold change,[11],-0.031
same,log2 fold change,[12],0.211
CS (UniProt F8VU34),log2 fold change,[13],-0.137
same,log2 fold change,[14],-0.024
CASP7 isoform 3 (UniProt P55210),log2 fold change,[13],-0.005
same,log2 fold change,[3],-0.003
same,log2 fold change,[15],0.035
same,log2 fold change,[5],0.064
same,log2 fold change,[10],0.255
same,log2 fold change,[16],-0.005
same,log2 fold change,[14],-0.249
CSNK1A1 isoform 3 (UniProt P48729),log2 fold change,[13],0.029
same,log2 fold change,[9],-0.08
same,log2 fold change,[11],0.227
same,log2 fold change,[12],-0.035
same,log2 fold change,[14],-0.089
CD68 (UniProt P34810),log2 fold change,[13],0.057
same,log2 fold change,[15],-0.535 (active)
same,log2 fold change,[7],0.037
same,log2 fold change,[12],-0.06
same,log2 fold change,[16],-0.091
same,log2 fold change,[14],-0.313
CAD (UniProt H7BZB3),log2 fold change,[1],-0.322
CPNE5 (UniProt Q9HCH3),log2 fold change,[15],-0.209
same,log2 fold change,[6],-0.225
same,log2 fold change,[16],-0.005
CLCN5 isoform 2 (UniProt P51795),log2 fold change,[17],-0.019
same,log2 fold change,[2],-0.154
same,log2 fold change,[15],-0.29
same,log2 fold change,[4],-0.004
same,log2 fold change,[18],0.061
same,log2 fold change,[5],0.021
same,log2 fold change,[6],0.009
same,log2 fold change,[8],0.052
same,log2 fold change,[19],-0.016
same,log2 fold change,[20],0.029
same,log2 fold change,[16],0.022
COMMD3-BMI1 (UniProt R4GMX3),log2 fold change,[1],0.055
same,log2 fold change,[3],-0.003
same,log2 fold change,[5],0.028
same,log2 fold change,[6],-0.071
same,log2 fold change,[7],-0.002
same,log2 fold change,[9],-0.126
same,log2 fold change,[10],0.03
same,log2 fold change,[11],-0.426 (active)
CDK19 (UniProt Q9BWU1),log2 fold change,[1],0.541 (active)
same,log2 fold change,[2],-0.133
same,log2 fold change,[3],-0.02
same,log2 fold change,[15],0.222
same,log2 fold change,[4],0.074
same,log2 fold change,[5],-0.156
same,log2 fold change,[6],0.119
same,log2 fold change,[7],-0.032
same,log2 fold change,[8],0.212
same,log2 fold change,[9],0.246
same,log2 fold change,[10],-0.039
same,log2 fold change,[20],0.057
same,log2 fold change,[11],-0.026
same,log2 fold change,[12],-0.109
same,log2 fold change,[16],-0.133
CRMP1 isoform 2 (UniProt Q14194),log2 fold change,[13],0.038
same,log2 fold change,[1],-0.224
same,log2 fold change,[15],0.124
same,log2 fold change,[5],0.196
same,log2 fold change,[6],0.181
same,log2 fold change,[7],0.089
same,log2 fold change,[20],-0.026
same,log2 fold change,[16],-0.19
same,log2 fold change,[14],0.035
CD84 (UniProt Q9UIB8),log2 fold change,[1],-0.166
same,log2 fold change,[3],0.068
same,log2 fold change,[15],0.024
same,log2 fold change,[6],0.233
same,log2 fold change,[7],-0.181
same,log2 fold change,[10],0.096
same,log2 fold change,[16],0.006
CNRIP1 (UniProt Q96F85),log2 fold change,[2],-0.051
same,log2 fold change,[3],-0.255
same,log2 fold change,[15],0.034
same,log2 fold change,[4],0.116
same,log2 fold change,[5],0.165
same,log2 fold change,[8],0.073
same,log2 fold change,[9],0.023
same,log2 fold change,[10],-0.206
same,log2 fold change,[11],-0.075
same,log2 fold change,[12],-0.087
same,log2 fold change,[16],0.106
CLN8 (UniProt Q9UBY8),log2 fold change,[1],-0.164
same,log2 fold change,[2],0.643
same,log2 fold change,[15],0.017
same,log2 fold change,[4],0.139
same,log2 fold change,[5],0.043
same,log2 fold change,[6],0.138
same,log2 fold change,[7],-0.018
same,log2 fold change,[8],0.081
same,log2 fold change,[9],-0.085
same,log2 fold change,[20],-0.001
same,log2 fold change,[11],-0.109
same,log2 fold change,[12],-0.132
same,log2 fold change,[16],-0.086
same,log2 fold change,[14],0.051

# Source: the supplement of paper PMC10849652
